Results from PubChem BioAssay AID2157 (National Center for Advancing Translational Sciences (NCATS), 2009).
Inconclusive results are not listed. Values without a mark were called inactive. Calls follow the shape of the dose curve; as a rule, active = well fitted inhibition curve with a large enough effect; inconclusive = small, poorly fitted or top-dose-only effect; inactive = no such curve, though single readings can be large or run the other way.

Molecular target: Polyunsaturated fatty acid lipoxygenase ALOX15 (Homo sapiens) (UniProt P16050)
Experiment: Confirmation qHTS Assay for Inhibitors of 15-hLO (15-human lipoxygenase)
Settings: purified enzyme, xylenol orange hydroperoxide absorbance; stronger effect = lower value
Description: Assay Provider: Holman, T.R., University of California, Santa Cruz Screening Center PI: Austin, Christopher P. Screening Center: NIH Chemical Genomics Center Human lipoxygenase 15hLO-1 is a member of the closely related lipoxygenase family of enzymes which catalyze the site-specific oxidation of arachidonic acid to various hormone precursor molecules and as such is a candidate for drug development in a variety of disease areas, such as cancer and inflammation. Inhibition of 15hLO-1 activity was screened by utilizing arachidonic acid as a substrate. The extent of hydroperoxide product formation was measured by a secondary chromogenic reaction in which xylenol orange (XO, Sigma-Aldrich, cat. number 39,818-7) reacts with the ferric ions produced from the reaction between the hydroperoxide and ferrous ions. The Fe(III)-XO complex is characterized with red-shifted absorbance at 560 nm. A purified preparation of human 15hLO-1 was supplied by Professor Ted Holman, University of California, Santa Cruz. This assay includes some confirmation and follow-up compounds for related primary screening assay AID 887.
Assay Protocol: Buffer: 25 mM Hepes pH 7.5, 0.01% Triton X-100. […] The absorbance at 405 and 573 nm were measured using ViewLux (Perkin-Elmer) High-throughput CCD imager and absorbance protocol settings. The 573-to-405 absorbance ratio was used to compute reaction progress.

Polyunsaturated fatty acid lipoxygenase ALOX15 (Homo sapiens), sequence (P16050 whole entry, looked up): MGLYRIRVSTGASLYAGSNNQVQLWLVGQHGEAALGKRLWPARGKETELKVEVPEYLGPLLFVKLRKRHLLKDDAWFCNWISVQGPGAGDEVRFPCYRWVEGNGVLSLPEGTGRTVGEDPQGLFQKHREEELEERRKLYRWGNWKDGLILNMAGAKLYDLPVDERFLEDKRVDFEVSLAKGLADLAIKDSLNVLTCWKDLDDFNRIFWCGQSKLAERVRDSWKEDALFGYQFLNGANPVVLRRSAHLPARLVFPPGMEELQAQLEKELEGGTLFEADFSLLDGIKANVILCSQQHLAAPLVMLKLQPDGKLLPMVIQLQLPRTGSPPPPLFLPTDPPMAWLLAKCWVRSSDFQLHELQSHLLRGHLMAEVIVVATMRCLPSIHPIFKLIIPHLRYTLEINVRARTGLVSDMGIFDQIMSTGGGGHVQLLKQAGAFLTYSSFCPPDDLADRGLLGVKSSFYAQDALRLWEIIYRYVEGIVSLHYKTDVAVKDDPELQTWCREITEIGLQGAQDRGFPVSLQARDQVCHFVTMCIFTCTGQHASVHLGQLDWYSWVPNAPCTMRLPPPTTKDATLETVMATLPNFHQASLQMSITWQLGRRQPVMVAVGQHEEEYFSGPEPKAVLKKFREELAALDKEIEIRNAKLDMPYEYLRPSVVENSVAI

CCC(C)C(=O)c1c(O)c(C)c2oc3c(C)c(O)c(C(=O)C(C)CC)c(O)c3c2c1O (stereo unspecified)
max response: -17.1%
